Experiments:
[1] = test system: Vero E6 infected with SARS-CoV-2; assay: morphology score (similarity to uninfected cells); higher = more like uninfected cells; conditions: 24 h
[2] = test system: Vero E6 infected with SARS-CoV-2; assay: SARS-CoV-2 infection rate relative to infected DMSO; higher = more infection, active = 60 or less; conditions: 24 h

Structure (SMILES) | morphology score [1] | SARS-CoV-2 infection rate [2]
O[C@H]1CC[C@H](Nc2nc(-c3ccccc3)nc3[nH]ccc23)CC1 (10 µM) | 0.409 | 93% (inactive)
O=c1c(-c2ccc(O)cc2)coc2c([C@@H]3O[C@H](CO)[C@@H](O)[C@H](O)[C@H]3O)c(O)ccc12 [puerarin] (10 µM) | 0.0648 | 98.5% (inactive)
CO[C@H]1/C=C/O[C@@]2(C)Oc3c(C)c(O)c4c(O)c(c5c(nc6cc(C)ccn65)c4c3C2=O)NC(=O)/C(C)=C\C=C\[C@H](C)[C@H](O)[C@@H](C)[C@@H](O)[C@@H](C)[C@H](OC(C)=O)[C@@H]1C [rifaximin] (10 µM) | 0.0779 | 108% (inactive)
Nc1ncnc2c1ncn2[C@@H]1O[C@H](C[C@@H](N)CC[C@H](N)C(=O)O)[C@@H](O)[C@H]1O [sinefungin] (10 µM) | 0.0839 | 109% (inactive)
COc1cc(N2CCN(C)CC2)ccc1Nc1nccc(-c2cn(C)c3cnccc23)n1 (0.833333 µM) | 0.377 | 100% (inactive)
C=CCNC1=C2C[C@@H](C)C[C@H](OC)[C@H](O)[C@@H](C)/C=C(\C)[C@H](OC(N)=O)[C@@H](OC)/C=C\C=C(/C)C(=O)NC(=CC1=O)C2=O [tanespimycin] (10 µM) | -0.0472 | 114% (inactive)
CCOc1cc2ncc(C#N)c(Nc3ccc(OCc4ccccn4)c(Cl)c3)c2cc1NC(=O)/C=C/CN(C)C [neratinib] (10 µM) | -0.265 | 102% (inactive)
Fc1ccc(-c2c3cccc(C(F)(F)F)c3nn2Cc2ccc(F)cc2Cl)cc1 (10 µM) | 0.289 | 95.5% (inactive)
